A selection: hits, their analogues and other compounds. The true share with any hit is near 11%.
HCV inhibitor = inhibitors of hepatitis C virus infection | hit rate 3.4% among 340,000 | AID 651820 | Potency, µM (highest dose often 41.8 µM), for the others: top-dose activity change, negative = inhibition, usual class: inhibitors | Huh7.5.1 HCVcc-Cre infection, luciferase reporter, 44 h
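HCVcc-Cre virus at an moi near 0.5 was added right after compound to cells cultured 4 h from seeding (1,000 cells/well). Luciferase activity was determined 44 h later, 15 min after substrate addition at RT.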
Pf growth 96h = P. falciparum growth inhibition at 96 hours; P. falciparum luciferase reporter growth, 96 h; Potency, µM (doses to about 28.7 µM), inactives show top-dose activity change, negative = inhibition, most hits filed as inhibitors; hit rate 6.9% among 320,000; AID 504834
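Compounds incubated with erythrocytes infected by luciferase-expressing P. falciparum (2% hematocrit, 0.05% parasitemia final) for 96 hours, 37 C in 5% CO2. Growth inhibition scored as decreased luciferase luminescence.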
AMA1 RON2 block = AMA1-RON2 (P. falciparum) interaction inhibition; AlphaScreen AMA1-biotinylated RON2 peptide binding; AID 720542; Potency, µM (doses to about 58.2 µM), without a hit: at the highest dose activity change, negative = inhibition, most hits filed as inhibitors; hit rate 0.2% among 360,000;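 also: 0% = vehicle wells and -100% = peptide control; nearly all actives have a fitted effect of over 45% in size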
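AMA1 (3D7) with his tag at 25 nM final met compounds first, then biotinylated RON2 peptide at 25 nM; detection used donor plus acceptor beads, 10 µg/mL apiece, read by AlphaScreen after 30 min at room temperature.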
Pf growth 48h = inhibits P. falciparum growth in the first generation, 48 h; P. falciparum luciferase growth in erythrocytes, 48 h; Potency, µM (top dose mostly 28.7 µM), inactives show at the highest dose activity change, negative = inhibition, hits mostly inhibitors; hit rate 5.9% among 310,000; AID 504832
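Erythrocytes infected with P. falciparum carrying an integrated firefly luciferase reporter (2% hematocrit, 0.1% parasitemia final) were exposed to compounds in RPMI 1640 with 0.5% Albumax at 37 C, 5% CO2. Growth inhibition was scored as reduced luminescence.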
* marks the source's active call; other numbers are inactive results; ? = inconclusive; / = no result shown; [ ] = remark or other dose. Calls follow the shape of the dose curve; as a rule, active = well fitted curve in the direction sought with a large enough effect; inconclusive = small, poorly fitted or top-dose-only effect, or another doubt; inactive = no such curve, though single readings can be large; an effect the other way counts as inactive or inconclusive. Unless noted, % is scaled to controls: 0 for no effect and ±100 for the full control effect; potency is read from the fitted curve at half-maximal effect.

SMILES | HCV inhibitor | Pf growth 96h | AMA1 RON2 block | Pf growth 48h
COc1ccc([C@H]2CC(=O)C=C(c3ccc(O)cc3)C2)cc1OC | ? | ? | -14.4% | ?
CC(C)(C)NC(=O)c1nn2c(C(F)(F)F)cc(-c3ccccc3)nc2c1Br | -15.4% | -27.2% | 3.4% | 8.8%
Cc1cc(S(=O)(=O)NCc2ccccc2)ccc1OCC(=O)NCc1ccncc1 | -0.5% | ? | -14.8% | ?
c1ccc(-n2ccnc2)cc1 | 13.5% | 9.5% | -13.3% | 37.5%
C=CCOC(=O)C1=C(C)NC(SC)=C(C#N)C1c1ccc(OCC)cc1 (stereo not given) | -8.1% | 11.7µM* | -5.5% | 8.28µM*
COc1ccc2nc(-c3ccccc3)[nH]c(=O)c2c1 | 2.82µM* | / | 6.6% | /
O=C1c2cccc3cccc(c23)C(=O)N1CCN1CCN(CC(O)COCc2ccc(Cl)cc2)CC1 (stereo not given) | 11.2µM* | ? | ? | ?
COc1ccc(C(CC(=O)Nc2ccc(C)cn2)N2Cc3ccccc3C2=O)cc1 (stereo not given) | -10.2% | 21.1% | 0.0% | ?
Cn1ncc2c(Nc3cccc(Cl)c3)nc(Nc3cccc(Cl)c3)nc21 | ? | 2.94µM* | -2.7% | 1.65µM*
Cc1ccc2[nH]c(C(=O)O)c(-c3ccccc3)c2c1 | -3.0% | 7.38µM* | -2.1% | 7.4%
CCN(CC)S(=O)(=O)c1ccc(N2CCOCC2)c(NS(=O)(=O)c2ccc(C)c(C)c2)c1 | ? | 4.15µM* | -1.2% | 7.38µM*
O=C(COC(=O)c1cc([N+](=O)[O-])ccc1N1CCOCC1)Nc1cccc(F)c1 | 12.6µM* | -17.7% | 32.9% | 23.7%
COCCN1C=C(C(=O)OC)C(c2cc3c(cc2Br)OCO3)C(C(=O)OC)=C1 | 10.7% | ? | 7.3% | 5.86µM*
O=c1c2ccccc2c(C=Nc2ccc(Cl)cn2)c(O)n1-c1cc(Cl)ccc1N1CCOCC1 | 30.7% | ? | 1.0% | 6.0%
c1ccc2c(c1)CCN(c1nc(CN3CCOCC3)nc3sc4c(c13)CCCC4)C2 | ? | ? | -10.1% | 14.7µM*
FC(F)(F)c1cnc(C(c2ccccn2)c2ncn[nH]2)c(Cl)c1 (stereo not given) | -5.0% | ? | 90.8% | 11.7µM*
CCOC(=O)Cn1c(CN2CCN(C(c3ccccc3)c3ccccc3)CC2)nc2c1c(=O)n(C)c(=O)n2C | ? | 1.85µM* | -8.9% | 4.15µM*
O=C(O)c1cc([N+](=O)[O-])ccc1N1CCC(Cc2ccccc2)CC1 | 11.0% | ? | -2.2% | -26.3%
Cc1cc(OCC(=O)Nc2ccc(CN3CCOCC3)cc2)c2c(C)c(C)c(=O)oc2c1 | 11.2µM* | ? | 4.6% | ?
CC(C)[C@H](NC(=O)c1ccccc1F)C(=O)OCCN1C(=O)c2ccccc2C1=O | 26.5% | / | -4.7% | /
CN(C)c1ccc(NC(=O)CSCc2nc3c(nnn3Cc3ccc(F)cc3)c(=O)[nH]2)cc1 | 6.1% | 8.28µM* | 5.6% | -23.0%
Cc1ccc(CCNC(=O)CCS(=O)(=O)c2ccc3c(c2)oc(=O)n3C)cc1 | 1.7% | ? | -1.0% | -1.8%
Nc1ccccc1C(=O)N1O[C@@H]2C=C[C@H]1CC2 | 2.7% | / | -5.3% | /
COc1ccc2c(c1OC)C(=O)OC2N1C(=O)CC[C@H]1C(=O)NCC1CCCO1 (stereo not given in full) | 0.562µM* | 26.1% | 8.2% | 0.7%
CC(=O)Nc1ccc(S(=O)(=O)NCCC(=O)N2CCC(Cc3ccccc3)CC2)cc1 | -7.0% | 5.22µM* | -15.2% | ?
SMILES | HCV inhibitor | Pf growth 96h | AMA1 RON2 block | Pf growth 48h
CCOC(=O)c1nnn(-c2ccc([N+](=O)[O-])cc2[N+](=O)[O-])c1C | ? | 1.9% | 2.3% | 11.7µM*
Nc1cccc2cccc([N+](=O)[O-])c12 | 19.1% | / | ? | /
Cc1ccc2nc(-c3ccncc3)cc(C(=O)Nc3ccc(F)cc3C)c2c1 | -5.6% | ? | 10.0% | 6.57µM*
CCCCc1cc(=O)oc2c(CN3CCN(C)CC3)c(O)ccc12 | ? | ? | -0.9% | 11.7µM*
COc1ccc(NC(=S)NNC(=O)CNc2ccc(Cl)cc2)cc1 | 9.6% | -3.5% | 54.9% | ?
CCCCN(C)C(=O)c1cccc(OC2CCN(CC(C)(C)C)CC2)c1 | -5.2% | 13.1µM* | -3.6% | ?
C[C@]12C=CC(=O)C=C1CC[C@@H]1[C@@H]2[C@@H](O)C[C@@]2(C)[C@H]1CC[C@]2(O)C(=O)CO | -3.4% | 5.0% | 4.5% | 35.9%
COc1ccc(/C=N/NC(=O)CN2CCSCC2)cc1C | 20.9% | 6.8% | -1.3%[11.6 µM] | 16.5%
O=C1/C(=C/c2cccc(Cl)c2)SC(=S)N1CCC(=O)N1CCCCC1CCO (stereo not given) | -17.6% | ? | -9.3% | ?
O=C(COC(=O)c1ccc(S(=O)(=O)N2CCOCC2)cc1)NC1CCCCCC1 | -12.2% | -12.1% | -4.6% | -23.9%
COC(=O)c1ccc(C(=O)OC)c(NC(=O)COC(=O)CCOc2ccc(C)cc2)c1 | 0.1% | 12.7% | 0.9% | -7.9%
O=P(O)(CCc1ccccn1)CN1CCCCC1 | 11.3% | -4.7% | -1.5% | /
CCOc1ccc(C2/C(=C(/O)c3ccc(S(=O)(=O)N4CCCCC4)cc3)C(=O)C(=O)N2CCCOC)cc1OC (stereo not given) | 0.1% | 3.7µM* | -9.9% | ?
CC1CCCCN1CCNC(=O)c1cc2c(-c3ccccc3F)nn(C)c2s1 (stereo not given) | ? | -19.9% | -8.4% | /
Cc1ccc(S(=O)(=O)NC(=O)c2cc(C)n(-c3ccc(N(C)C)cc3)c2C)cc1 | 6.6% | 3.7µM* | -12.4% | ?
N#Cc1cnc2nc1NCCCCCCC2 | / | / | -10.4% | /
CCN(CC)C(CNS(=O)(=O)c1ccc(Cl)cc1)c1ccccc1 (stereo not given) | 19.5% | ? | 4.0% | 1.1%
CN(C)c1ccc(C=c2c3ccccc3n3c2c2ccccc2[n+]3C)cc1 | 8.91µM* | / | ? | /
CSCCC(NS(=O)(=O)c1ccccc1F)C(=O)OCc1ccccc1Cl (stereo not given) | 2.0% | 0.2% | -8.3% | 9.5%
Cc1ccc(C2=NN=C(NC(=O)CSc3nncn3C)SC2)cc1 | ? | 36.0%[5.75 µM] | 65.6% | ?
CC1CC(C)CN(CC(=O)Nc2cc(S(=O)(=O)N3CCOCC3)ccc2N2CCCC2)C1 (stereo not given) | -1.8% | ? | 6.5% | ?
COc1ccc(CCNC(=O)CCN2C(=O)COc3ccc(C)cc32)cc1OC | 2.82µM* | 30.0% | -22.9% | 7.5%
COc1ccc(-c2cnc(SCC(=O)Nc3nc(C(C)(C)C)cs3)n2Cc2ccco2)cc1 | 4.47µM* | ? | -28.8% | 13.1µM*
COc1ccc(C(C(=O)NC2CCCCC2)N(C(=O)Cc2c[nH]c3ccccc23)c2ccc(NC(C)=O)cc2)cc1OC (stereo not given) | 3.1% | 9.28µM* | -3.9% | 10.4µM*
CCN(CC)CCCN(C(=O)c1ccco1)c1nc(-c2ccc(C)cc2)cs1 | ? | 60.3% | -11.3% | ?
COC(=O)c1cc2c(-c3ccccc3)cc3ccccn3c-2c1C(=O)OC | 1.78µM* | 3.7µM* | 17.8µM* | /
C[C@@H](C(=O)Nc1ccc2ccccc2c1)[C@@H]1C[C@@]1(C)[C@@H](NC(=O)OCc1ccccc1)c1ccccc1 | -2.3% | 7.9% | 2.7% | ?
CCOC(=O)N/N=C\c1ccc([N+](=O)[O-])o1 | ? | 8.28µM* | -1.9% | ?
